This is part of a sample that, as a whole, favours compounds with a hit. Of some 79,000 tested, about 15% had one in any assay. Rule as the data show it: active = growth inhibition above about 70%; inactive = the rest. Where a SMILES comes first, the peptide text is derived from it. [ ]: non-standard residue; d: D form. ξ: configuration not given here. ξH = NC(Cc1c[nH]cn1)C(=O)O
Legend:
[1] = NCI Yeast Anticancer Drug Screen. Data for the rad50 strain (AID 155);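 also: 0% = growth of vehicle-only cultures of the same strain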; settings: S. cerevisiae rad50 strain growth inhibition; at 50.0 µM; stronger effect = higher value
In short: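 Yeast carrying a defined DNA repair defect were exposed to test compounds, and growth was compared with vehicle-treated controls to give percent inhibition.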

[2] = NCI Yeast Anticancer Drug Screen. Data for the mec2-1 strain (AID 157); settings: S. cerevisiae mec2-1 strain, at 50.0 µM, stronger effect = higher value
In short: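 Vehicle-treated cultures served as reference for growth inhibition of compound-exposed mec2-1 yeast.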

[3] = NCI Yeast Anticancer Drug Screen. Data for the sgs1 mgt1 strain (AID 161);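 also: 0% = growth of cultures given vehicle only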; settings: S. cerevisiae sgs1 mgt1 strain, at 50.0 µM, stronger effect = higher value
In short: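 Read-out: growth inhibition vs vehicle controls. Cells: mutant yeast strain deficient in DNA damage repair.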

[4] = NCI Yeast Anticancer Drug Screen. Data for the cln2 rad14 strain (AID 165);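 also: 0% = growth equal to vehicle treated cultures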; settings: S. cerevisiae cln2 rad14 strain, at 50.0 µM, stronger effect = higher value
In short: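 Each compound was tested on cln2 rad14 yeast. Inhibition of growth was calculated against vehicle-exposed controls.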

[5] = NCI Yeast Anticancer Drug Screen. Data for the bub3 strain (AID 167); settings: S. cerevisiae bub3 mutant strain, at 50.0 µM, stronger effect = higher value
In short: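 Compounds were applied to a genetically altered yeast strain carrying a cell-cycle control defect. Growth inhibition was scored against vehicle-treated controls.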

[6] = NCI Yeast Anticancer Drug Screen. Data for the mlh1 rad18 strain (AID 175); settings: S. cerevisiae mlh1 rad18 strain growth inhibition; at 50.0 µM; stronger effect = higher value
In short: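 Vehicle-treated cultures served as the reference for growth inhibition in a yeast strain carrying DNA damage repair alterations exposed to each compound.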

Measured: growth inhibition

Nc1cccc2ccc(Cl)nc12
inactive: [1] 37.9% | [2] 19.4% | [3] 14.2% | [4] 9.7% | [5] 16.3%

NCCCCCC(=O)O
inactive: [1] -37.5% | [2] -25.4% | [3] -17.6% | [4] 8.2% | [5] -22%

CSc1sc2ccc(S(=O)(=O)O)cc2[n+]1C
inactive: [1] 24.1% | [2] -6.7% | [3] 15.7% | [4] -4.4% | [5] -1.85%

Nc1cccc2c1CCC=C2
inactive: [1] -0.05% | [2] -6.5% | [3] -3.55% | [4] -6% | [5] 7.6%

CO/N=C1\CC(NC(=O)C(F)(F)F)c2ccsc21 (centres undefined)
inactive: [1] 11.6% | [2] 6.9% | [3] 8% | [4] 13.3% | [5] -2.8%

CC1(C)OC2C(CO)OC(n3cnc4c(=S)nc(N)[nH]c43)C2O1 (centres undefined)
inactive: [1] 18.6% | [2] 12.8% | [3] 2.5% | [4] -24.1% | [5] 12.5%

CCOC(=O)C(N)Cc1cc(I)c(O)c(I)c1 (centres undefined)
inactive: [1] -20.1% | [2] -31.1% | [3] -14.4% | [4] 7.8% | [5] -23.2%

N#CCCNC(CC(=O)O)C(=O)O (centres undefined)
inactive: [1] 10.7% | [2] 1.55% | [3] 14.4% | [4] -13.2% | [5] 0.5%

Cc1ccc(-c2nc(C)c(C(=O)Nc3ccc(Cl)cc3)s2)cc1
inactive: [1] -36.6% | [2] -25.4% | [3] -59.4% | [4] 2.85% | [5] -12.3%

Cc1ccc2nc(C)cc(N=[N+]=[N-])c2c1
inactive: [1] -35.6% | [2] -21.8% | [3] -17.1% | [4] -58.9% | [5] -2.2%

CCC(C(=O)O)c1ccc(OCc2ccccc2)cc1 (centres undefined)
inactive: [1] 15.7% | [2] 2% | [3] -10.2% | [4] 18.7% | [5] 8.05%

O=C1CCCCC1CO (centres undefined)
inactive: [1] -0.1% | [2] 1.5% | [3] -0.65% | [4] -5.5% | [5] 1.4%

COC(=O)C1=C(C(=O)OC)C2CCC1O2
inactive: [1] -0.5% | [2] -6% | [3] -0.4% | [4] -11.7% | [5] 8.35%

Cc1c2ccccc2nc(CSc2n[nH]c(=S)s2)[n+]1[O-]
inactive: [1] -8.55% | [2] 18.6% | [3] 8% | [4] -44.5% | [5] 8.5%

NC(=O)N1CCCC1=O
inactive: [1] -18.4% | [2] -18.9% | [3] -20.8% | [4] -8.5% | [5] -11.3%

CCCC[N+](C)(C)CC[N+](C)(C)CCCC
inactive: [1] 4.25% | [2] -14.9% | [3] -10% | [4] -36.3% | [5] -1.4%

O=c1[nH]c2cccccc-2c1-c1nc2ccccc2[nH]1
inactive: [1] 40.6% | [2] 15.2% | [3] 33.6% | [4] 19.5% | [5] 16.7%

O=S(=O)(O)CC(O)CSSCC(O)CS(=O)(=O)O (centres undefined)
inactive: [1] 33.2% | [2] -3.55% | [3] 8.25% | [4] -4.05% | [5] 1.4%

Cc1cc(Br)ccc1NC1=CC(=O)C(=O)c2ccccc21
inactive: [1] 9.95% | [2] 19.6% | [3] -3.4% | [4] 11.3% | [5] 13.2% | [6] 32.1%

O=Cc1ccc2c(c1)CC1(Cc3ccccc3C1)C2
inactive: [1] -3.35% | [2] -47.8% | [3] -10.8% | [4] -7.2% | [5] 9.9%

Cc1ccnc(N(C)CCN2CCCCC2)c1
inactive: [1] 2.75% | [2] 8.15% | [3] 7.3% | [4] -34.5% | [5] 12.4% | [6] -20.8%

COC(=O)CCC(=O)c1ccc2c(c1)CC1(C2)Cc2ccc3c(c2C1)CCCC3=O (centres undefined)
inactive: [1] -10.9% | [2] -27.1% | [3] -14.1% | [4] 5.9% | [5] -13.6%

COc1ccc(Cc2ccc(OC)c3ccccc23)c2ccccc12
inactive: [1] 9.65% | [2] -2.45% | [3] 4.3% | [4] -30.9% | [5] 15.2%

CSCNC(=S)Nc1ccc(Cl)c(Cl)c1
inactive: [1] 59.2% | [2] 45% | [3] 35% | [4] 23.4% | [5] 53%

CCC(c1ccc(OCc2ccccc2)cc1)c1cc2c(cc1OCCO)OCO2 (centres undefined)
inactive: [1] 23.7% | [2] 57% | [3] -3% | [4] 0.9% | [5] 39.7%

O=C(O)Cc1ccccc1-c1ccccc1
inactive: [1] -22.2% | [2] -8.15% | [3] -19.2% | [4] 22.4% | [5] -6.2%

CC1=CC(=O)/C(=C\c2ccc3c(c2)OCO3)C(C)(C)C1
inactive: [1] -23.1% | [2] -8.45% | [3] 4.5% | [4] -19.4% | [5] 52.3%

CCOC(=O)/C(C#N)=C/NC(N)=O
inactive: [1] -2.55% | [2] 3.05% | [3] -10.1% | [4] -10% | [5] 1.95%

CCCC(=O)Nc1cccc(Cl)c1
inactive: [1] 16.2% | [2] 9.05% | [3] 8.85% | [4] 7.65% | [5] -0.75%

NCC(=O)NC(Cc1cnc[nH]1)C(=O)NCC(=O)O (centres undefined) (H-Gly-[ξH]-Gly-OH)
inactive: [1] -3.45% | [2] 7.9% | [3] -0.2% | [4] -31.6% | [5] 6.2%

Cc1ccc(S(=O)(=O)N/N=C/c2cc([N+](=O)[O-])ccc2O)cc1
inactive: [1] 5% | [2] 3.4% | [3] 10.1% | [4] 14.8% | [5] 9.5%

Cc1cc(Cl)c2c(C)ccc(C)c2n1
inactive: [1] -4.25% | [2] -31.9% | [3] 9.85% | [4] 5.7% | [5] 4%

Cc1nc(C)c(N2CCN(Cc3ccccc3)CC2)c(=O)[nH]1
inactive: [1] 8.65% | [2] 2.5% | [3] -45.1% | [4] 13% | [5] 17.4%

COc1ccc2nc3cccc([N+](=O)[O-])c3c(NCCC(=O)O)c2c1
inactive: [1] 56.1% | [2] -18.9% | [3] 49.9% | [4] 26.8% | [5] -5.25%

O=C1CCC2CN(C(=O)c3ccccc3)CCC2C1 (centres undefined)
inactive: [1] 8.75% | [2] 7.7% | [3] 21.1% | [4] 3.1% | [5] 16.6%

COc1nc(NC2OC(CO)C(O)C(O)C2O)c(C(C)=O)c(=O)n1C (centres undefined)
inactive: [1] 12.2% | [2] 2.25% | [3] 24.1% | [4] 15.2% | [5] -6.25%

CCNC1=CC(=O)c2ncccc2C1=O
inactive: [1] 47.9% | [2] 15.7% | [3] 27.7% | [4] -8.25% | [5] 39.2%

O=[N+]([O-])c1ccc(CS(=O)(=O)c2cccs2)o1
inactive: [1] 39% | [2] 12.8% | [3] 19.1% | [4] -6.25% | [5] 19.5%

[Cl][Sm]([Cl])[Cl]
inactive: [1] 17.9% | [2] -9.7% | [3] 8.65% | [4] 8.6% | [5] 27.6%

O=C(CC(C(=O)c1cccs1)c1ccsc1)c1ccc(Cl)s1 (centres undefined)
inactive: [1] -5.35% | [2] -15% | [3] -11.1% | [4] 4.2% | [5] -2.2% | [6] -5.05%

CC(Cl)C(=O)N(C)c1ccccc1 (centres undefined)
inactive: [1] 3.6% | [2] -14.8% | [3] -2.9% | [4] -16% | [5] -14.8% | [6] -14.1%

NC(CC(=O)NC(CC(=O)O)C(=O)O)C(=O)O (centres undefined)
inactive: [1] -5.5% | [2] -1% | [3] -8.9% | [4] -56% | [5] -20% | [6] 5.2%

COC(=O)/C(N=Nc1cccc(C)c1)=C(\C)O
inactive: [1] 8.65% | [2] 5.65% | [3] 5.3% | [4] 19.9% | [5] 9.8% | [6] -2.7%

O=C(Nc1cccc([N+](=O)[O-])c1)OCC#CCOC(=O)Nc1cccc([N+](=O)[O-])c1
inactive: [1] 3.8% | [2] 7.5% | [3] 13.7% | [4] 11.8% | [5] 9.95% | [6] 16.1%

O=C(Nc1ccc(NC(=O)OCc2ccccc2)c(Cl)c1)OCc1ccccc1
inactive: [1] 20.4% | [2] 11.3% | [3] 6.85% | [4] -26.6% | [5] 6.3% | [6] 3%

COc1ccc(C2C(C#N)=C(S)N(C3OC(COC(C)=O)C(OC(C)=O)C(OC(C)=O)C3OC(C)=O)C(c3ccccc3)=C2C(C)=O)cc1 (centres undefined)
inactive: [1] 44% | [2] 38.4% | [3] 42% | [4] -4.2% | [5] -38.9% | [6] 39%
